In PubChem BioAssay AID1159580 (chemical genetic matrix, 2015):
“And” between values parts separate entries of the source, which are not always exact repeats. Identical values can stand only once. The whole screen tested about 5,500 compounds, of which about 2,000 (36%) were called active. Another 18% or so got no clear call; they are omitted. Rule as the data show it: active = normalized growth mostly below about 0.91 (no sharp cut-off); inconclusive = no clear call, values can overlap the other calls; inactive = mostly above about 0.92. Some of the results follow.

Test: chemical genetic growth profiling, strain panel (AID 1159580);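 also: tested at 20 µM; growth read once vehicle control cultures reached saturation at 30 °C; 1 = growth at the plate median or of vehicle wells; lower values mean less growth of the strain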
Conditions: growth OD

Measured: normalized growth

CC(CCc1ccccc1)NC(C)C(O)c1ccc(O)cc1 (stereo not given)
inactive: S. cerevisiae deletion strains, locus YJR075W, strain HOC1, hits give low values 1.01 | S. cerevisiae deletion strains, locus YKL009W, strain mrt4, hits give low values 0.988 | S. cerevisiae deletion strains, locus YKL068W, hits give low values 0.987 | S. cerevisiae deletion strains, locus YKL085W, strain MDH1 (second series), hits give low values 0.997 | S. cerevisiae deletion strains, locus YKL085W, strain MDH1, hits give low values 0.997 | S. cerevisiae deletion strains, locus YKL160W, strain elf1, hits give low values 1 | S. cerevisiae deletion strains, locus YKL190W, strain CNB1, hits give low values 0.99 | S. cerevisiae deletion strains, locus YKR001C, strain vps1, hits give low values 0.97 | S. cerevisiae deletion strains, locus YKR026C, strain gcn3, hits give low values 1 | S. cerevisiae deletion strains, locus YKR091W, strain srl3, hits give low values 1 | S. cerevisiae deletion strains, locus YLL001W, strain dnm1, hits give low values 1.01 | S. cerevisiae deletion strains, locus YLL026W, hits give low values 1 | S. cerevisiae deletion strains, locus YLL041C, strain sdh2, hits give low values 0.999 | S. cerevisiae deletion strains, locus YLR027C, strain aat2, hits give low values 0.994 | S. cerevisiae deletion strains, locus YLR039C, strain RIC1, hits give low values 1.01 | S. cerevisiae deletion strains, locus YLR058C, strain SHM2, hits give low values 0.976 | S. cerevisiae deletion strains, locus YLR102C, strain apc9, hits give low values 0.99 | S. cerevisiae deletion strains, locus YLR113W, strain HOG1, hits give low values 0.995 | S. cerevisiae deletion strains, locus YLR221C, strain rsa3, hits give low values 1.02 | S. cerevisiae deletion strains, locus YLR258W, strain gsy2, hits give low values 1 | S. cerevisiae deletion strains, locus YLR262C, strain YPT6 (second series), hits give low values 0.96 | S. cerevisiae deletion strains, locus YLR262C, strain YPT6, hits give low values 0.99 | S. cerevisiae deletion strains, locus YLR268W, strain sec22, hits give low values 1.04 | S. cerevisiae deletion strains, locus YLR320W, strain mms22, hits give low values 1.02 | S. cerevisiae deletion strains, locus YLR330W, strain CHS5, hits give low values 0.997 | S. cerevisiae deletion strains, locus YLR342W, strain FKS1 (second series), hits give low values 1.01 | S. cerevisiae deletion strains, locus YLR342W, strain FKS1, hits give low values 1 | S. cerevisiae deletion strains, locus YLR357W, strain rsc2, hits give low values 0.983 | S. cerevisiae deletion strains, locus YLR370C, strain arc18, hits give low values 1 | S. cerevisiae deletion strains, locus YLR371W, strain rom2, hits give low values 0.974 | S. cerevisiae deletion strains, locus YLR384C, strain iki3, hits give low values 1.01 | S. cerevisiae deletion strains, locus YLR418C, strain cdc73, hits give low values 0.997 | S. cerevisiae deletion strains, locus YML016C, strain PPZ1, hits give low values 0.993 | S. cerevisiae deletion strains, locus YML032C, strain rad52, hits give low values 1 | S. cerevisiae deletion strains, locus YML120C, strain ndi1, hits give low values 1.01 | S. cerevisiae deletion strains, locus YML124C, strain tub3, hits give low values 0.982 | S. cerevisiae deletion strains, locus YMR058W, strain fet3, hits give low values 0.998 | S. cerevisiae deletion strains, locus YMR078C, strain ctf18, hits give low values 0.987 | S. cerevisiae deletion strains, locus YMR125W, strain sto1, hits give low values 1.01 | S. cerevisiae deletion strains, locus YMR129W, hits give low values 0.984 | S. cerevisiae deletion strains, locus YMR205C, strain PFK2, hits give low values 1.02 | S. cerevisiae deletion strains, locus YMR223W, strain ubp8, hits give low values 0.989 | S. cerevisiae deletion strains, locus YMR231W, strain pep5, hits give low values 1 | S. cerevisiae deletion strains, locus YMR263W, strain SAP30, hits give low values 1.01 | S. cerevisiae deletion strains, locus YMR307W, strain GAS1, hits give low values 1.05 | S. cerevisiae deletion strains, locus YNL067W, strain RPL9B, hits give low values 0.995 | S. cerevisiae deletion strains, locus YNL071W, strain lat1, hits give low values 0.999 | S. cerevisiae deletion strains, locus YNL128W, strain TEP1, hits give low values 1.01 | S. cerevisiae deletion strains, locus YNL153C, strain GIM3, hits give low values 1 | S. cerevisiae deletion strains, locus YNL175C, strain NOP13, hits give low values 1.01 | S. cerevisiae deletion strains, locus YNL183C, strain NPR1, hits give low values 0.944 | S. cerevisiae deletion strains, locus YNL197C, strain WHI3, hits give low values 1.01 | S. cerevisiae deletion strains, locus YNL209W, strain ssb2, hits give low values 1 | S. cerevisiae deletion strains, locus YNL224C, strain SQS1, hits give low values 1.01 | S. cerevisiae deletion strains, locus YNL233W, strain BNI4, hits give low values 0.992 | S. cerevisiae deletion strains, locus YNL248C, strain rpa49, hits give low values 0.991 | S. cerevisiae deletion strains, locus YNL250W, strain rad50, hits give low values 0.986 | S. cerevisiae deletion strains, locus YNL271C, strain bni1, hits give low values 0.994 | S. cerevisiae deletion strains, locus YNL298W, strain CLA4, hits give low values 1.01 | S. cerevisiae deletion strains, locus YNL307C, strain MCK1, hits give low values 0.987 | S. cerevisiae deletion strains, locus YNL322C, strain KRE1 (second series), hits give low values 1.01 | S. cerevisiae deletion strains, locus YNL322C, strain KRE1, hits give low values 0.994 and 0.998 | S. cerevisiae deletion strains, locus YNR049C, strain mso1, hits give low values 1 | S. cerevisiae deletion strains, locus YNR052C, strain pop2, hits give low values 1 | S. cerevisiae deletion strains, locus YOL006C, strain TOP1, hits give low values 0.948 | S. cerevisiae deletion strains, locus YOL012C, strain htz1 1.21 | S. cerevisiae deletion strains, locus YOL147C, strain pex11, hits give low values 0.99 | S. cerevisiae deletion strains, locus YOR001W, strain rrp6, hits give low values 0.989 | S. cerevisiae deletion strains, locus YOR061W, strain CKA2, hits give low values 0.962 | S. cerevisiae deletion strains, locus YOR069W, strain VPS5, hits give low values 0.996 | S. cerevisiae deletion strains, locus YOR070C, strain gyp1, hits give low values 0.999 | S. cerevisiae deletion strains, locus YOR080W, strain dia2, hits give low values 0.994 | S. cerevisiae deletion strains, locus YOR083W, strain WHI5 (second series), hits give low values 1.01 | S. cerevisiae deletion strains, locus YOR083W, strain WHI5, hits give low values 1 | S. cerevisiae deletion strains, locus YOR106W, strain vam3, hits give low values 0.985 | S. cerevisiae deletion strains, locus YOR136W, strain idh2, hits give low values 0.988 | S. cerevisiae deletion strains, locus YOR144C, strain elg1, hits give low values 0.992 | S. cerevisiae deletion strains, locus YOR184W, strain ser1, hits give low values 0.99 | S. cerevisiae deletion strains, locus YOR231W, strain MKK1, hits give low values 1.02 | S. cerevisiae deletion strains, locus YOR265W, strain rbl2, hits give low values 1.01 | S. cerevisiae deletion strains, locus YOR270C, strain vph1, hits give low values 0.979 | S. cerevisiae deletion strains, locus YOR290C, strain snf2, hits give low values 1.01 | S. cerevisiae deletion strains, locus YOR316C, strain cot1, hits give low values 0.995 | S. cerevisiae deletion strains, locus YPL051W, strain arl3, hits give low values 1.02 | S. cerevisiae deletion strains, locus YPL078C, strain atp4, hits give low values 1 | S. cerevisiae deletion strains, locus YPL106C, strain sse1, hits give low values 0.977 | S. cerevisiae deletion strains, locus YPL240C, strain hsp82, hits give low values 1 | S. cerevisiae deletion strains, locus YPL241C, strain CIN2, hits give low values 0.997 | S. cerevisiae deletion strains, locus YPL256C, strain CLN2, hits give low values 0.969 | S. cerevisiae deletion strains, locus YPR119W, strain clb2, hits give low values 0.981 | S. cerevisiae deletion strains, locus YPR141C, strain kar3, hits give low values 0.976 | S. cerevisiae deletion strains, locus YPR163C, strain tif3, hits give low values 0.986 | S. cerevisiae deletion strains, locus YPR167C, strain met16, hits give low values 0.989 | S. cerevisiae deletion strains, strain wtn01, hits give low values 1 | S. cerevisiae strains, strain wild type, hits give low values 0.995
